About 2,100 (0.53%) of roughly 400,000 compounds were called active. Another 14% or so got no clear call; they are omitted. How the calls were made is not given here. Only a selection was taken, and actives are over-represented in it overall.

The target in this assay is Ataxin-2 (Homo sapiens) (UniProt Q99700). The assay can be described thus: qHTS for Inhibitors of ATXN expression. It is filed as functional.
Chain of Ataxin-2 (Homo sapiens) (Q99700 whole entry): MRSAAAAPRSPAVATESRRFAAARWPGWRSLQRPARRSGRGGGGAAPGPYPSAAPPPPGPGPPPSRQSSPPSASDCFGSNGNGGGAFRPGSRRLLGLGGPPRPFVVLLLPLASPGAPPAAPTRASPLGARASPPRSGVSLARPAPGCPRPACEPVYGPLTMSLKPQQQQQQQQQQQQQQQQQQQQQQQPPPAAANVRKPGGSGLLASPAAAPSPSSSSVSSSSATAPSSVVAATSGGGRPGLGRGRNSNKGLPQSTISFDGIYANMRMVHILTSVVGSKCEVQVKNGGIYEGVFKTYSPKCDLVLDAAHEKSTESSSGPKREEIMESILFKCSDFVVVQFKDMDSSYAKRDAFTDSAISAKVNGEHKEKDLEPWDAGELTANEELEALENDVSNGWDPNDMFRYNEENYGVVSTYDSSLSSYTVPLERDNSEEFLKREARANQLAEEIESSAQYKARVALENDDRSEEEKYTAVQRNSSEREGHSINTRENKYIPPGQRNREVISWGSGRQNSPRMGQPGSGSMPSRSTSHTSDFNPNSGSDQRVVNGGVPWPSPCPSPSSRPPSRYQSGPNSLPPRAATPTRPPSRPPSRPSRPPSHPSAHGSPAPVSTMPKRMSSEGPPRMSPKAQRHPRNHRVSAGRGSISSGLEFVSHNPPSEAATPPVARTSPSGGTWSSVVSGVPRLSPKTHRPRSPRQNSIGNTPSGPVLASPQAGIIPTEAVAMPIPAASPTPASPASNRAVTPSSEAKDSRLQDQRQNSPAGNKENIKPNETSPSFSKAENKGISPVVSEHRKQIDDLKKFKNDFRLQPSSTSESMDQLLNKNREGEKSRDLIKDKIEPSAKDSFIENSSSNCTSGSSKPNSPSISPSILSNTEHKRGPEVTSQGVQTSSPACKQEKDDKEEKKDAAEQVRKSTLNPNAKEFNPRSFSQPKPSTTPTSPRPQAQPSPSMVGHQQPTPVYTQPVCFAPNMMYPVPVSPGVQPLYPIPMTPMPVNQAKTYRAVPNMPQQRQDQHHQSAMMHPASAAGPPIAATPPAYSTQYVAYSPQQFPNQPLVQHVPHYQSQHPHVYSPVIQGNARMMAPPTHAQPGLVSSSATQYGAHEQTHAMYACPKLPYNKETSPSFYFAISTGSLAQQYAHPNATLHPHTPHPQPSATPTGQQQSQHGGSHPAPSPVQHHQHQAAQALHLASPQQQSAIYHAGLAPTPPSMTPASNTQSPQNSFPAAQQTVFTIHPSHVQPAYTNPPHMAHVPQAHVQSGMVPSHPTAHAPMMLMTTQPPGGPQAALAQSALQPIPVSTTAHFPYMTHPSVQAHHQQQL
On to `C=CCN(c1ccccc1)S(=O)(=O)c1cccc(C(=O)Oc2ccc3c(C)cc(=O)oc3c2)c1`, for which the Potency result is “inactive”.
Next, `Cc1ccccc1C(=O)NNc1ncnc2c1cnn2C`: “inactive”.
`CN(C(=O)CSc1nnc(-c2cccs2)n1N)c1ccccc1`: the Potency result was “inactive”.
Regarding `COC(=O)c1ccc(C2C(C#N)=C(N)Oc3cc(O)ccc32)cc1` (stereo not drawn), the Potency result is “inactive”.
For `Cc1c(CC(=O)N2CCN(C(=O)C3COc4ccccc4O3)CC2)c(=O)oc2cc(O)cc(O)c12` (stereo not drawn), the Potency result is “inactive”.
The result for `Cc1c(O)c(CN2CCCC2)cc2c3c(c(=O)oc12)CCC3` reads “inactive”.
Next, `CCCc1cc(=O)oc2c(C)c(O[C@@H]3O[C@H](CO)[C@@H](O)[C@H](O)[C@H]3O)ccc12`: “inactive”; `CC[n+]1c(/C=C2\SC(c3ccccc3C)=CN2C)sc2ccccc21`: “inactive”.
Consider `CCN(CC)c1ccc(/C=C/c2cc(-c3ccccc3)c3ccccc3n2)cc1`, for which the Potency result is “inactive”.
The result for `N=C1C=CC(=C(c2ccc(N)cc2)c2ccc(N)cc2)C=C1` reads 28.2 µM (active); that for `CCOC(=O)C1=C(COc2ccccc2)NC(=O)NC1c1ccc2ccccc2c1` (stereo not drawn), 35.5 µM (active).
With `Cc1ccc(N2C(=O)C(Cl)=C(N3CCCCCC3)C2=O)c(C)c1`, the Potency entry is “inactive”.
For the molecule `CCN1CCC(O)(/C=C/c2ccc(C(C)C)cc2)C(C(=O)/C=C/c2ccc(C(C)C)cc2)C1` (stereo not drawn), the Potency was 25.1 µM (active).
Next, `Cc1cc(O)c(C(=O)/C=C/c2ccccc2)c(=O)o1`: “inactive”.
Next, `Cc1nc(N2CCCCCC2)c2ccccc2n1`: “inactive”; `Cn1c(=O)c(/C=C/c2ccc(F)cc2)nc2ccccc21`: “inactive”; `CCOC(=O)c1c(NC(=O)COc2ccccc2OCC)sc2c1CC(C)(C)NC2(C)C`: 39.8 µM (active).
Next, `Cc1cccc(N2CCN(C(=O)c3cc4c(=O)n(C)c5ccccc5c4n3C)CC2C)c1` (stereo not drawn): 39.8 µM (active).
For the molecule `N=c1n(Cc2ccc(Cl)cc2)c2ccccc2n1CC(O)COc1ccccc1` (stereo not drawn), the Potency was 35.5 µM (active).
The result for `COc1ccc(-c2[nH]c(-c3ccc(C)cc3)nc2SCC(=O)NCc2ccco2)cc1OC` reads “inactive”; that for `Oc1ccc(NCc2cccs2)cc1`, “inactive”; that for `CCCS(=O)(=O)N1CCN=C1SCc1ccc(C)cc1`, “inactive”.
The result for `CC(Sc1ccccc1)C(=O)NN=C1CCCCCCC1` (stereo not drawn) reads “inactive”; that for `CC[C@]12c3[nH]c4ccc(Cl)cc4c3CCN1C(=O)[C@@H](CC(=O)NCCC1=CCCCC1)C[C@@H]2C(=O)N1CCN(C(=O)c2ccco2)CC1`, 25.1 µM (active); that for `CC(C)(C)OC(=O)NCCCCCNC(=O)c1[nH]cnc1C(=O)Nc1cc(Br)ccc1F`, 39.8 µM (active).
The result for `Cc1cccc(C)c1Nc1c(-c2ccc(N3CCOCC3)cc2)nc2cnccn12` reads “inactive”; that for `CN1C(=O)c2cccc3c(Br)ccc(c23)C1=O`, “inactive”.
Take `O=C1Nc2c(Br)cc(Br)c3cccc1c23`: the Potency result is “inactive”.
The result for `O=C(Nc1cccc(NC(=O)c2cccc([N+](=O)[O-])c2)n1)c1cccc([N+](=O)[O-])c1` reads “inactive”; that for `O=c1c2ccccc2oc2cc(NCCCn3ccnc3)ccc12`, “inactive”; that for `COC(=O)C1=CN(Cc2cccs2)C=C(C(=O)OC)C1c1cccc(O)c1`, “inactive”.
For `Nc1ccccc1-n1nc2ccc3ccccc3c2n1`, the Potency result was “inactive”.
The result for `Cc1oc(CC(C)C)cc1C(=O)NCCCC(=O)O` reads “inactive”.
Take `CCCn1nc(NC(C)=O)c2cc3cccc(C)c3nc21`: the Potency result was “inactive”.
Next, `CC(C)c1ccc2c(c1)CCC1C(C)(CN)CCCC21C` (stereo not drawn): 39.8 µM (active); `Cc1nc2ccccc2c2c(N)c3ccccc3n12`: “inactive”.
Next, `O=C(CC1C(=O)NC2CCCCC2N1C(=O)c1ccc([N+](=O)[O-])cc1)Nc1ccccc1` (stereo not drawn): “inactive”; `CC(=O)Nc1cccc(C(=O)/C=C/c2ccc(Br)cc2)c1`: 20 µM (active); `O=C(Cc1cccc2ccccc12)Nc1ccc(Br)cc1C(=O)O`: “inactive”.
The result for `Cc1ccc2c(Cl)cc(Cl)c(OCC(=O)O)c2n1` reads “inactive”; that for `CCCCOCCCNC(=O)C[C@@H]1C[C@@]2(C(=O)OC)CCCCC=C2N(Cc2ccc(Cl)cc2Cl)C1=O`, 39.8 µM (active); that for `COc1ccc(/C=N/NC(=O)c2[nH]c3ccc(Cl)cc3c2-c2ccccc2)c(C(=O)O)c1OC`, “inactive”.
In the case of `Cn1c(/C(C#N)=C(\O)c2ccc(Br)s2)nc2ccccc21`, the Potency result was “inactive”.
The result for `COc1ccc(C2C=C(c3ccc(F)cc3)Nc3nc(-c4ccc(Cl)cc4)nn32)cc1` (stereo not drawn) reads “inactive”; that for `CN(C)S(=O)(=O)c1ccc(Cl)c(NC(=O)COC(=O)CNS(=O)(=O)c2c(F)cccc2F)c1`, “inactive”; that for `O=[N+]([O-])c1ccc(Cc2ccccn2)c([N+](=O)[O-])c1`, “inactive”.
Regarding `Cc1c(N=C2C=C(Br)C(=O)C(Br)=C2)c(=O)n(-c2ccccc2)n1C`, the Potency result was “inactive”.
`N#CC(c1nc2ccccc2nc1N1CCOCC1)S(=O)(=O)c1ccccc1` (stereo not drawn): the Potency result is “inactive”.
Next, `Oc1ccccc1N=Nc1nc(-c2ccccc2)c(-c2ccccc2)[nH]1`: 20 µM (active).
Next, `CCOC(=O)C1CCCN(CCC(=O)Nc2cc(C)ccc2C)C1` (stereo not drawn): “inactive”; `C=CCOc1ccc(C2C(C(=O)c3ccco3)=C(O)C(=O)N2c2nnc(C)s2)cc1` (stereo not drawn): “inactive”; `O=[N+]([O-])c1ccccc1Oc1ncccc1[N+](=O)[O-]`: 8.91 µM (active).
`CCOCCCNC(=O)C(NC(=O)c1ccc2c(c1)OCO2)c1ccc(Cl)cc1` (stereo not drawn): the Potency result is “inactive”.
On to `COc1cccc(OCC(=O)Nc2ccccc2-c2ccccc2)c1`, for which the Potency entry was “inactive”.
With `O=C(Cn1c2ccccc2c(=O)c2ccccc21)N/N=C/c1ccc(N2CCCC2)c([N+](=O)[O-])c1`, the Potency is 39.8 µM (active).
Regarding `O=C(CN1C(=O)COc2ccc(S(=O)(=O)NC3CCCC3)cc21)Nc1ccc(Cl)cc1`, the Potency was 44.7 µM (active).
With `O=c1oc2cc(O)ccc2cc1-c1nc2ccccc2o1`, the Potency result is “inactive”.
`N#C/C(=C(/O)COC(=O)COc1ccc(Cl)cc1)c1nc2ccccc2[nH]1`: the Potency is 39.8 µM (active).
Regarding `CCCCNc1c(N)n(CC(C)C)c(=O)[nH]c1=O`, the Potency result is “inactive”.
On to `COc1cccc2cc(C(=O)C3=C(O)C(=O)N(CCN4CCOCC4)C3c3ccc(Cl)cc3)oc12` (stereo not drawn), for which the Potency result was “inactive”.
The result for `COc1ccc(C2CC(c3cccc(C(F)(F)F)c3)=NN2c2ccc(S(N)(=O)=O)cc2)cc1` (stereo not drawn) reads “inactive”.
As to `O=C(O)c1ccc2c(c1)C(=O)N(c1ccc(/C=C/C(=O)c3ccccc3)cc1)C2=O`, the Potency entry was “inactive”.
For `C=CCn1c(C)c(C(C)=O)cc(NC(=O)c2ccccc2)c1=O`, the Potency result was “inactive”.
Consider `CC(=O)Nc1cc2ccc(OC(C)=O)cc2oc1=O`, for which the Potency entry was “inactive”.
Next, `Cn1cc(/C=N/NC(=O)c2cc3cc(Br)ccc3o2)c2ccccc21`: “inactive”; `CCCCCCN1C[C@@H](n2cc(-c3ccc(F)cc3)nn2)[C@H](O)C[C@@H]1c1ccc(OC)cc1`: 35.5 µM (active); `CC(=O)NN1C(=O)c2ccc3c4c(ccc(c24)C1=O)C(=O)N(NC(C)=O)C3=O`: 25.1 µM (active).
Next, `O=C(Nc1ccc2cccnc2c1)c1ccc(Br)cc1`: “inactive”.
Next, `Cc1c(CC(=O)NCC(=O)O)c(=O)oc2cc3oc4c(c3cc12)CCCC4`: “inactive”.
In the case of `COc1ccc(C2=Nc3nc(-c4ccccc4)cn3C(c3ccc(OC)cc3)C2)cc1` (stereo not drawn), the Potency entry was “inactive”.
Next, `O=C(CN1CCN(Cc2ccc(F)cc2)CC1)Nc1nc2ccccc2s1`: “inactive”.
The result for `COc1ccccc1CC(NC(C)=O)C(=O)NC1CCN(C(=O)NCc2ccccc2)CC1` (stereo not drawn) reads “inactive”.
Regarding `O=C(NCc1ccc(S(=O)(=O)Nc2ccccc2Cl)s1)c1ccccc1`, the Potency entry was “inactive”.
For the molecule `CC1(C)Cc2nc(Cl)c(C(N)=O)cc2CO1`, the Potency entry is “inactive”.
Next, `O=C(OCC(=O)N(c1ccccc1)C1CCCCC1)c1ccc(CO)cc1`: “inactive”; `O=C(CCCCCn1c(=S)[nH]c2ccc(N3CCOCC3)cc2c1=O)NC1CCN(Cc2ccccc2)CC1`: “inactive”; `CC1C(=O)N2CCCc3cc(NC(=O)CC(C)(C)C)cc1c32` (stereo not drawn): “inactive”.
Consider `CCN(CC)c1ccc(S(=O)(=O)N(CC)CC)cc1NC(=O)c1cccnc1`, for which the Potency result was “inactive”.
As to `COc1cc(C2C=C(c3cccs3)Nc3ncnn32)cc(OC)c1OC` (stereo not drawn), the Potency entry was “inactive”.
Turning to `Cc1cccc(NC(=O)CSc2cccc3cccnc23)c1`, the Potency is 44.7 µM (active).
The result for `CCc1ccc(OCCSc2nc3ccccc3n2CC(=O)N2CCCCC2)cc1` reads 39.8 µM (active); that for `CCC(=O)NCCCNc1nc2c(C)cccc2cc1C#N`, “inactive”.
For `COc1ccc(-c2cc(C(F)(F)F)nc(SCC(=O)Nc3ccc(C(C)=O)cc3)n2)cc1`, the Potency was 31.6 µM (active).
Next, `Cc1cc(C)c(S(=O)(=O)Nc2cccc(C(=O)O)c2)cc1S(=O)(=O)Nc1cccc(C(=O)O)c1`: “inactive”; `Cc1ccc(S(=O)(=O)N2C[C@H]3n4c(=O)ccc(=O)n4C[C@H](OC(=O)NCc4ccccc4F)[C@@]3(O)C2)cc1`: 35.5 µM (active); `O=C(O)c1cccc(Nc2nc(-c3cc4ccccc4oc3=O)cs2)c1`: “inactive”.
The result for `O=C1c2cccc3c(O)ccc(c23)C(=O)N1c1ccc(Cl)cc1` reads “inactive”; that for `OCc1ccc(N=Nc2ccccc2)cc1`, “inactive”; that for `COc1ccc(-c2cc(-c3cccs3)nc3sc(C#N)c(N)c23)cc1`, “inactive”.
On to `CC(=O)N1CCc2ccc(S(=O)(=O)N3CCc4ccccc43)cc21`, for which the Potency result was “inactive”.
Regarding `NC(COCc1ccccc1)c1csc(NC(=O)Nc2cccc(C(F)(F)F)c2)n1` (stereo not drawn), the Potency is 39.8 µM (active).
The result for `C=CCC[C@@H](Cc1ccc(F)cc1)C(=O)OC[C@@H]1CCCN1C(=O)[C@H](CC=C)CC(=O)N[C@H](CO)Cc1ccccc1` reads 35.5 µM (active).
Next, `O=C(CCl)/N=c1\sccn1Cc1ccccc1Cl`: 31.6 µM (active); `CCN1C(=O)CC(c2ccccc2)N(C2CCCC2)c2nc(Nc3ccc(C(=O)NC4CCN(C)CC4)cc3OC)ncc21` (stereo not drawn): 25.1 µM (active).
Next, `Cc1ccc2nc3c(cc(C(=O)NCc4ccccc4)c(=N)n3CCCn3ccnc3)c(=O)n2c1`: “inactive”.
Turning to `Cc1cc(C)c(C)c(S(=O)(=O)NCc2ccc(C(=O)N3CCN(C)CC3)cc2)c1C`, the Potency result was “inactive”.
For `CC(C)(C)OC(=O)NCC(=O)Oc1cc2oc(=O)cc(-c3ccccc3)c2cc1Cl`, the Potency entry is “inactive”.
With `COC(=O)C1=CN(C(C)C)C=C(C(=O)OC)C1c1cc(Br)c(OC)c(OC)c1`, the Potency entry was “inactive”.
Next, `Cc1cccc(OCCn2cc(/C=N/NC(=O)c3ccncc3)c3ccccc32)c1`: “inactive”.
Take `CCOc1cc(-c2noc(-c3ccncc3)n2)cc(Br)c1OC`: the Potency is 44.7 µM (active).
Next, `C(=NOCc1ccccc1)c1ccccn1`: “inactive”; `CCOC(=O)C1=NOC2(C1)C(=O)Nc1ccc(OC(F)(F)F)cc12` (stereo not drawn): 39.8 µM (active); `CCOC(=O)c1cnc2nc(N3CCOCC3)nn2c1N`: “inactive”.

These data come from ChEMBL document CHEMBL1201862, “PubChem BioAssay data set” (2004).
